# HEK293 tox: kills HEK 293 cells; HEK 293 viability, ATP luminescence (CellTiter-Glo), 48-72 h; Potency, µM (titrated, usually from 115 µM), for the others: at the highest dose activity change, negative = cytotoxicity, actives largely listed as inhibitors; 6.6% of 94,000 active; note: % is set by controls: 0 for no effect and ±100 for the full control effect; nearly all actives have a fitted effect of over 60% in size
#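 Cells seeded first (HEK 293, 250 cells/well), then compound added by pintool. Incubation ran 48 or 72 hr at 37 degree Celsius. CellTiter-Glo was added and luminescence imaged after 10 min at room temperature.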
# 3T3 cytotox: NIH 3T3 cell cytotoxicity; NIH 3T3 viability, CellTiter-Glo ATP luminescence, 48-72 h; Potency, µM (series often up to 96.7 µM), inactives show top-dose activity change, negative = cytotoxicity, most hits filed as inhibitors; 4.3% of 94,000 active; AID 1345082; note: % is set by controls: 0 for no effect and ±100 for the full control effect; nearly all actives have a fitted effect of over 55% in size
#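 Luminescent ATP readout (CellTiter-Glo, 10 min RT) after 48 or 72 hr compound exposure of NIH 3T3 cells seeded at 400 cells/well in 1536-well format; quantitative HTS.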
# SNCA viab count: reduces viability of HEK-293 SNCA reporter cells; HEK-293-SNCA-luc viability, GF-AFC fluorescence, 24 h; 0.12% of 150,000 active; AID 1671193; Potency, µM (series often up to 57.1 µM), inactives show top-dose activity change, negative = cytotoxicity, most hits filed as cytotoxic;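 note: 0% = DMSO-treated cells and -100% = medium-only wells without cells; nearly all actives have a fitted effect of over 30% in size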
#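 Cytotoxicity counterscreen: after 24 h compound treatment of genome-edited SNCA-luciferase HEK-293 cells, live-cell protease substrate GF-AFC read by fluorescence after 30 min; activity scaled between DMSO (0%) and medium-only (-100%), curves Hill-fitted.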
# NPR1 antag: antagonists of human natriuretic peptide receptor Npr1. HEK293 hNpr1 GloSensor cGMP, ANP-stimulated luminescence. Potency, µM (doses to about 46.3 µM), inactives show at the top dose activity change, negative = inhibition, hits mostly inhibitors. 1.6% of 76,000 active; calls by dose curve; note: % is set by controls: 0 for no effect and ±100 for the full control effect; nearly all actives have a fitted effect of over 60% in size
#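 Compound pre-incubated 30 min at room temperature on GloSensor-loaded HEK293 cells stably carrying hNpr1 and the pGS-40F cGMP biosensor. Stimulation uses hNppA at 0.1 nM final; luminescence is taken at baseline and 20 min post-agonist.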
# FLuc inh: Photinus pyralis luciferase inhibition; P08659; purified P. pyralis luciferase, luminescence, biochemical; Potency, µM (highest dose often 115 µM), most hits filed as inhibitors; 2.5% of 76,000 active; note: % is set by controls: 0 for no effect and ±100 for the full control effect; nearly all actives have a fitted effect of over 65% in size
#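 Cell-free enzyme assay, 10nM P. pyralis luciferase, luciferin and ATP each at 10uM. Inhibition profiled over a 6-point titration, read as luminescence.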
# SNCA expr inhib: SNCA gene expression inhibition; 0.17% of 140,000 active; HEK-293 SNCA-luciferase knock-in, luminescence, 24 h; Potency, µM (series often up to 57.2 µM), for inactives: at the top dose activity change, negative = inhibition, hits mostly inhibitors;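 note: plate controls were DMSO cells for no effect and cell-free wells for full effect; nearly all actives have a fitted effect of over 45% in size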
# Npr1 antag conf: confirmation of human Npr1 natriuretic peptide receptor antagonists | HEK293 hNpr1 cGMP GloSensor luminescence, ANP-stimulated | 76% of 1,400 active | Potency, µM (highest dose often 57.6 µM), without a hit: at the top dose activity change, negative = inhibition, most hits filed as inhibitors | shares compounds with NPR1 antag; calls by dose curve; note: nearly all actives have a fitted effect of over 70% in size
# Npr2 selectivity: antagonizes human Npr2, subtype selectivity check. shares compounds with NPR1 antag. HEK293 hNpr2 GloSensor cGMP luminescence, CNP-stimulated. Potency, µM (titrated, usually from 57.6 µM), without a hit: at the highest dose activity change, negative = inhibition, actives largely listed as inhibitors. 67% of 1,400 active; calls by dose curve; note: nearly all actives have a fitted effect of over 70% in size
# FLuc counter: counter-screen for Npr1 antagonists: firefly luciferase inhibitors. shares compounds with NPR1 antag. purified FLuc enzyme, luminescence, Km substrate. Potency, µM (titrated, usually from 57.6 µM), for inactives: top-dose activity change, negative = inhibition, usual class: inhibitors. 0.7% of 1,400 active. AID 1347047; note: series mostly up to about 58 µM; 0% is about no effect
# GloSensor ctrl: control cell line activity, Npr1 antagonist counter-screen. 69% of 1,400 active. AID 1347051. shares compounds with NPR1 antag. Potency, µM (highest dose often 57.6 µM), without a hit: at the highest dose activity change, negative = inhibition, actives largely listed as inhibitors. HEK293 GloSensor cGMP, SNP-stimulated, luminescence; calls by dose curve; note: % is set by controls: 0 for no effect and ±100 for the full control effect; nearly all actives have a fitted effect of over 70% in size
# Starred values were filed as active, the others as inactive; i = inactive; ? = inconclusive; nt = not tested or not shown; [ ] = remark or other dose. This is a sample that favours compounds with a hit; in the whole collection about 7.2% have one here. Unless noted, calls come from the whole dose curve; as a rule, active = well fitted curve in the direction sought with a large enough effect; inconclusive = small, poorly fitted or top-dose-only effect, or another doubt; inactive = no such curve, though single readings can be large; an effect the other way counts as inactive or inconclusive. Potency is the fitted concentration of half-maximal effect.
SMILES,HEK293 tox,3T3 cytotox,SNCA viab count,NPR1 antag,FLuc inh,SNCA expr inhib,Npr1 antag conf,Npr2 selectivity,FLuc counter,GloSensor ctrl
COc1ccc(C(=O)Nc2ccc3c(c2)CN(Cc2cccc(OC)c2OC)C(=O)CO3)cc1OC,?,-24.5%,-13.2%,2.9%,i,-12.4%,nt,nt,nt,nt
CC(C)c1ccc(CN2CC[C@@H]3OCC(=O)N(C(C)C)[C@H]3CC2)cc1,?,?,-10.2%[87.6 µM],8.91µM*,i,-1.3%[87.6 µM],7.89µM*,11.1µM*,-0.1%[86.2 µM],6.27µM*
Cc1ccccc1CN1Cc2nc(NCc3cccc(F)c3)ccc2OCC1=O,?,79.4µM*,-16.3%[87.6 µM],?,i,-6.5%[87.6 µM],39.6µM*,35.3µM*,0.0%[86.2 µM],39.6µM*
Cc1oc2ccn(Cc3ccccc3F)c(=O)c2c1C(=O)NCc1cccc(Cl)c1,?,?,-3.4%,-11.8%,i,0.0%,nt,nt,nt,nt
COc1ccccc1-c1cccc(C(=O)N2CCN(C(=O)C3CC3)CC2)c1,?,?,0.7%[12.5 µM],nt,nt,10.2%,nt,nt,nt,nt
Cn1c(CN2CCOC[C@H]2c2ncc(-c3ccc(Cl)cc3)[nH]2)nc2ccccc21,79.4µM*,?,-12.5%[87.6 µM],20µM*,i,-1.5%[87.6 µM],31.4µM*,28µM*,5.4%[86.2 µM],?
COCCNC(=O)C1CCN(Cc2ccccc2-c2ccccc2F)CC1,i,-13.3%,nt,nt,nt,nt,nt,nt,nt,nt
O=C1COc2ccc(N3CCCC3)nc2CN1Cc1ccc(C(F)(F)F)cc1,79.4µM*,?,-12.7%[87.6 µM],?,i,?,39.6µM*,?,-0.2%[86.2 µM],?
COc1ccc(NC(=O)C(C)(C)Oc2nn(CC3CC3)c3ccc(CN4CCCC4)cc23)cc1,?,?,-24.3%,-1.8%,i,3.8%,nt,nt,nt,nt
O=C(c1ccc2nc(-c3ccc(F)cc3)cn2c1)N1C[C@@H]2CCCN[C@@H]2C1,-19.9%,?,4.8%,2.5%,?,18.7%,nt,nt,nt,nt
O=C(NCCc1nc(-c2cccnc2)n[nH]1)C1CCC(=O)N(C2CCCC2)C1 (configuration not stated),1.1%,1.6%,6.2%,3.1%,i,23.6%,nt,nt,nt,nt
O=C(Nc1ccccc1)c1cc2n(n1)CC(c1ccc(Br)cc1)OC2 (configuration not stated),?,?,7.5%,17.8µM*,i,22.1%,27.3µM*,?,-14.1%,?
COc1ccccc1CN1CC[C@@](C)(O)[C@H](N2CCCC2)C1,?,?,11.8%,0.1%,i,0.0%,nt,nt,nt,nt
Fc1ccc(CN2CCOC[C@H]2c2ncc(-c3ccc(F)cc3F)[nH]2)cc1,79.4µM*,?,-4.5%[87.6 µM],?,i,-11.3%[87.6 µM],?,?,-22.8%[86.2 µM],?
CO[C@H]1C(=O)N(C(C)C)[C@H]1C1CCN(Cc2ccc3cc[nH]c3c2)CC1,3.5%,-3.7%,6.9%,7.4%,i,22.0%,nt,nt,nt,nt
CCOc1cc2c(cn1)NCCN(Cc1ccncc1Cl)C2,?,?,-1.9%[87.6 µM],35.5µM*,i,-12.6%[87.6 µM],31.4µM*,?,3.6%[86.2 µM],39.6µM*
CC(C)(C)CC(=O)NC[C@H]1OC[C@@H](N(Cc2ccccc2)Cc2ccccc2)[C@@H]1O,?,?,-8.4%[87.6 µM],0.7%[70.6 µM],i,0.0%[87.6 µM],nt,nt,nt,nt
COc1ccc(C2Cn3nnc(C(=O)N4CCN(C(=O)c5cccc(F)c5)CC4)c3CO2)cc1 (configuration not stated),?,?,2.7%,?,i,-11.5%,21.7µM*,21.7µM*,-1.3%,21.7µM*
CCC1Oc2ccc(NC(=O)c3ccccc3OC(C)=O)cc2CN(Cc2ccccc2F)C1=O (configuration not stated),25.1µM*,14.1µM*,-27.5%,0.708µM*,i,-15.7%,24.3µM*,24.3µM*,-3.9%,21.7µM*
O=C(c1ccc(Cl)cc1)N1CC2(CCCN2CC2CC2)Cc2ccccc21 (configuration not stated),?,?,-6.0%,nt,nt,10.6%,nt,nt,nt,nt
Cc1nn(C)c2nc(N3CCC(C#N)(c4ccccc4)CC3)sc12,28.2µM*,?,-17.1%,15.8µM*,i,-25.2%,21.7µM*,24.3µM*,-0.2%,21.7µM*
CCCS(=O)(=O)NCc1cccnc1Oc1cccc(C(F)(F)F)c1,?,-22.8%,-3.9%,4.5%,i,-17.1%,nt,nt,nt,nt
COc1ccccc1-c1cccc(C(=O)N2CCN(C(=O)c3ccc(F)cc3)CC2)c1,?,?,1.2%[12.5 µM],nt,nt,-7.1%,nt,nt,nt,nt
Nc1ncccc1CN1CCc2c(n(Cc3ccccc3)n(-c3ccccc3)c2=O)C1,?,-25.4%[138 µM],-11.1%[87.6 µM],-13.7%[70.6 µM],i,-4.0%[87.6 µM],nt,nt,nt,nt
C[C@H](C(=O)N1CCCC1)C1CC[C@@]2(C)Cc3sc(NC(=O)C4CC4)nc3[C@@H](C)[C@@H]2[C@H]1O (some centres not stated),-18.9%,-13.7%,4.4%,2.5%,i,64.5%,nt,nt,nt,nt
COc1ccc(CCNC(=O)CC(c2cccc(F)c2)c2cn(C)c3ccccc23)cc1OC (configuration not stated),20µM*,22.4µM*,3.4%,17.8µM*,i,9.9%,24.3µM*,27.3µM*,3.7%,27.3µM*
CN(Cc1ccc(N2CCCCC2)cc1)C(=O)c1ccc2c(c1)C(O)CCCCCN2C (configuration not stated),35.5µM*,?,-2.7%,14.1µM*,i,7.8%,24.3µM*,21.7µM*,-0.4%,27.3µM*
CC(C)CN(C1CCN(C)CC1)C1CN(C(=O)c2n[nH]c3ccccc23)C1,-16.2%,-10.1%,-1.9%,nt,nt,56.5%,nt,nt,nt,nt
